# Reference: PubChem BioAssay AID687016 (The Scripps Research Institute Molecular Screening Center, 2013)
# In all, about 370,000 compounds went through this assay and about 2,800 (0.76%) were called active. No stated cut-off is given here; in the data, active means inhibition above about 21%; inactive means the rest. This excerpt belongs to a sample that is enriched for actives.
# Biological target: E3 ubiquitin-protein ligase UHRF1 (Homo sapiens) (UniProt Q96T88)
# Test: blockers of UHRF1 binding to methyl-oligo – biochemical, TR-FRET, human UHRF1, single concentration, counter-screen for MBD2 inhibitor project, primary screen (AID 687016);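 further: UHRF1 SRA domain binding a hemimethylated CpG hairpin DNA probe; 0% = median of test compound wells and 100% = reference inhibitor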
# Conditions: UHRF1 binding to methylated oligo, at 4.4 µM, stronger effect = higher value
# E3 ubiquitin-protein ligase UHRF1 (Homo sapiens), sequence (Q96T88 whole entry, looked up, the tested form may be a part): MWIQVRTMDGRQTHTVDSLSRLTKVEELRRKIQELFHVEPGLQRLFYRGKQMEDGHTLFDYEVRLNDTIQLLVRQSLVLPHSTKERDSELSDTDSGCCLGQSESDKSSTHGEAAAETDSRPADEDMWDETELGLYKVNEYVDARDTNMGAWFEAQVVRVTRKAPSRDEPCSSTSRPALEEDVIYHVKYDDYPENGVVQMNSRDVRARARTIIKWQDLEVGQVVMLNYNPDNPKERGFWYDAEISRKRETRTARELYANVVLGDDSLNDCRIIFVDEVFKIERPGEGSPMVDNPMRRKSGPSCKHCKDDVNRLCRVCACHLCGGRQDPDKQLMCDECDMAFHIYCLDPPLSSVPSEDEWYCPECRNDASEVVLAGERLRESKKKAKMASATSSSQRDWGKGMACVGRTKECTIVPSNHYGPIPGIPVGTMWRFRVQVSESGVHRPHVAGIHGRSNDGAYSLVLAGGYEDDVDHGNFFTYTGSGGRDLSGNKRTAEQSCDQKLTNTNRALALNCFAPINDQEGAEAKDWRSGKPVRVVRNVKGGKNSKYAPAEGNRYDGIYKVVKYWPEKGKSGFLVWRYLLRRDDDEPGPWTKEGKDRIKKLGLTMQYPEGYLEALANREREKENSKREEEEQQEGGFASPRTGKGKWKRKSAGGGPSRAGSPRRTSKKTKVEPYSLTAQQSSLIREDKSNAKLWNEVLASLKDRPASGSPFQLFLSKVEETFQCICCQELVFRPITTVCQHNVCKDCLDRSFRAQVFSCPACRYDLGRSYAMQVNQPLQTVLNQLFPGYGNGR
row,Compound,inhibition
1,S=C(NCCc1ccccc1)N1Cc2cc(N3CCOCC3)ccc2-n2nncc2C1,-3.2% (inactive)
2,Cc1ccnc(-n2c(C)cc(/C=C3\C(=O)NC(=S)N(C)C3=O)c2C)c1,1.95% (inactive)
3,CCOC(=O)C(O)(c1ccc(N=Cc2ccccc2O)c(C)c1)C(F)(F)F (stereo not given),-1.83% (inactive)
4,Cc1cc(/C=C2/C(=O)NC(=O)N(Cc3ccco3)C2=O)c(C)n1-c1ccc(C(=O)O)cc1,78.5% (active)
5,CC(C)c1ccc(OCC(=O)N2CCCN(C)CC2)cc1,-1.28% (inactive)
6,CC(C)CN1CCN(Cc2ccccc2C(F)(F)F)CC1CCO (stereo not given),-2.88% (inactive)
7,CN(C)CCCN=Cc1c(O)n(Cc2ccco2)c(=O)[nH]c1=O,0.23% (inactive)
8,Cc1cc(C=C2C(=O)NC(=O)NC2=O)c(C)n1-c1ccncc1,-7.92% (inactive)
9,CO[C@H]([C@H](C)/C=C/N(C)C=O)[C@@H](C)C(=O)CC[C@H](C)[C@H](O)[C@H](C)[C@H]1OC(=O)/C=C/C(C)=C/[C@H](O)[C@H](OC)C[C@@H]2C=CC[C@@H](C[C@H](OC)[C@@]3(CO3)[C@@H](OC)C[C@@H](OC)[C@@H]1C)O2,-2.95% (inactive)
10,Cc1ccccc1CCC[C@@H](CC1CCCCC1)CN(C)C(=O)Oc1ccccc1,-0.75% (inactive)
11,O=c1c2ccccc2nc(-c2ccc(Cl)cc2Cl)n1-c1ccncc1,-0.96% (inactive)
12,O=C1NC(=O)N(Cc2ccco2)C(=O)/C1=C\c1ccc(-c2ccc(F)cc2)o1,81.8% (active)
13,CC(=CCOc1ccc2ccc(=O)oc2c1)C1=CC(=O)C(C)(C)O1,0.79% (inactive)
14,Cn1cc(C(=O)OCC(=O)N2CCCC2)c2ccccc21,73.7% (active)
15,O=C1C2CCN(CC2)C1(CO)CO,0.15% (inactive)
16,NC(=O)Cn1cc(C(=O)c2ccccc2F)c2ccccc21,-1.97% (inactive)
17,CCOC(=O)[C@]12Cc3ccccc3[C@H]1N(C1CCCCC1)C(=O)c1cc(OC)ccc12,-1.33% (inactive)
18,COc1ccc(N2C(=O)/C(=C/c3ccco3)C(=O)NC2=S)cc1,68.7% (active)
19,CC(=O)Nc1ccccc1C(=O)OCC(=O)c1cccc2ccccc12,0.36% (inactive)
20,COP(=O)(Sc1ccccc1)C(Cc1ccccc1)NC(=O)OCc1ccccc1 (stereo not given),-3.61% (inactive)
